Measured values as given in PubChem BioAssay (EPA / NIEHS).
Records with an inconclusive call do not appear. Active and inactive are the calls of the source. The calls were made as follows: active = hit-call score of the fitted dose curve at least 0.9, where 1 is the maximum; inconclusive = response in the unintended direction; inactive = score below 0.9.

Each molecule was assayed against Estrogen receptor (Homo sapiens) (UniProt P03372) (assay: ATG_ERa_TRANS: Attagene TRANS-FACTORIAL HepG2 Assay for human Estrogen Receptor alpha (ERa) (AID 2282970)). Details: HepG2 Attagene TRANS ERa GAL4 reporter, mRNA.
Chain of Estrogen receptor (Homo sapiens) (P03372 whole entry, looked up, the tested form may be a part): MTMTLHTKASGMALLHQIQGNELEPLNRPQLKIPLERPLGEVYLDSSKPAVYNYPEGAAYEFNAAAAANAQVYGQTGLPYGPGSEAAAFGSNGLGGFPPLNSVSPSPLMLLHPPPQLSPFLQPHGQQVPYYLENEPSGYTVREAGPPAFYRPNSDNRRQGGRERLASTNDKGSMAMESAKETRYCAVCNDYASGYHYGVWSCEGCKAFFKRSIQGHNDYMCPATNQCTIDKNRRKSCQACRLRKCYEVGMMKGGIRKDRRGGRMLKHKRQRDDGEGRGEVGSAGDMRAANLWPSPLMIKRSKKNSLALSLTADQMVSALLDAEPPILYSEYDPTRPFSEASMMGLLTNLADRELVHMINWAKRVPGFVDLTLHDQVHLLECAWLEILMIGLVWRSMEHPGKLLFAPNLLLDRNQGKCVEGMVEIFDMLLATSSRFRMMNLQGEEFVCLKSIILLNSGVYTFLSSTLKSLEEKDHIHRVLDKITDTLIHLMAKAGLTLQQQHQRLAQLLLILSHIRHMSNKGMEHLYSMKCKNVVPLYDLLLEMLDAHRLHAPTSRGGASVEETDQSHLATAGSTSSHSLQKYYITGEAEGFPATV
Summary of the method: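 HepG2 cells transiently transfected with multiplexed GAL4-UAS reporter units; ERa activity read via exogenous chimeric NR-Gal4 protein. After 24 hour compound exposure, reporter mRNA measured by RT-PCR with 6-FAM labelling and capillary electrophoresis; gain-of-signal fitted relative to DMSO.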
COc1cc2ncnc(Nc3cccc(Cl)c3)c2cc1OC was tested, and the outcome was “inactive”. For O=Cc1ccc(Cl)c([N+](=O)[O-])c1, the outcome was “inactive”. For CC(=O)[C@H]1CC[C@H]2[C@@H]3CC=C4C[C@@H](O)CC[C@]4(C)[C@H]3CC[C@]12C, the AC50 was 1.32 µM (active). For O=S(=O)(O)c1ccc(O)c2ncccc12, the outcome was “inactive”. CNCCCC12CCC(c3ccccc31)c1ccccc12 was tested, and the outcome was “inactive”. With C#C[C@]1(O)CC[C@H]2[C@@H]3CCC4=Cc5oncc5C[C@]4(C)[C@H]3CC[C@@]21C the AC50 was 0.412 µM (active). With CN1[C@@H]2CC(OC(=O)[C@H](CO)c3ccccc3)C[C@H]1[C@@H]1O[C@@H]12 (some centres not stated) the outcome was “inactive”. With CC(=O)/C=C/C1=C(C)CCCC1(C)C the outcome was “inactive”. In the case of Cc1ccc2n[nH]nc2c1, the outcome is reported as “inactive”. OCCOCCOCCOCCO was tested, and the outcome was “inactive”. For CC(C)OP(=O)(CP(=O)(OC(C)C)OC(C)C)OC(C)C, the outcome was “inactive”. With NC(N)=NC(=O)c1nc(Cl)c(N)nc1N the outcome was “inactive”. For CCCCCCCCCC=O, the outcome was “inactive”. With CC(C)C(C)(C)C(C)(C)C(C)(C)S the AC50 was 40.8 µM (active). With C[C@]12CC[C@H]3[C@@H](CCC4=CC(=O)CC[C@@]43C)[C@@H]1CC[C@@H]2C(=O)CO the AC50 was 1.78 µM (active).

Each molecule was assayed against Steroid hormone receptor ERR1 (Homo sapiens) (UniProt P11474) (assay: ATG_ERRa_TRANS: Attagene TRANS-FACTORIAL HepG2 Assay for human Estrogen-Related Receptor alpha (ERRa) (AID 2282971)). Details: HepG2 Attagene TRANS reporter, ERRa transactivation.
Chain of Steroid hormone receptor ERR1 (Homo sapiens) (P11474 whole entry, looked up, the tested form may be a part): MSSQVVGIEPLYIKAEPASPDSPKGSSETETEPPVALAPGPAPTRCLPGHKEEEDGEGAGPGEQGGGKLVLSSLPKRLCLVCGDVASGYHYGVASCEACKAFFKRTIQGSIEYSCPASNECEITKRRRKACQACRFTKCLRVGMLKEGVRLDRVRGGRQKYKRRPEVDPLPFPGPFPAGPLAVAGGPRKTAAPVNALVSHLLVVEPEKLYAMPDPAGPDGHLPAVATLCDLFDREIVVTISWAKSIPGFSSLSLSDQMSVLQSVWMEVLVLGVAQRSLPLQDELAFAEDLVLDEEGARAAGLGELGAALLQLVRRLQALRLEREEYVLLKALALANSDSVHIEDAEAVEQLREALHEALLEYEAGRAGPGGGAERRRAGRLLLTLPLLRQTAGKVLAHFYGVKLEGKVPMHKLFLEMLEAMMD
Summary of the method: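 HepG2 cells transiently transfected with multiplexed GAL4-UAS reporter units reading chimeric ERRa-Gal4 activity; 24 h compound exposure. Reporter mRNA measured by RT-PCR, 6-FAM labelling, HpaI digest and capillary electrophoresis; gain of signal fitted versus DMSO baseline.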
In the case of O=C1C(c2[nH]c3ccc(S(=O)(=O)O)cc3c2O)=Nc2ccc(S(=O)(=O)O)cc21, the outcome is reported as “inactive”. NCCCCCCN was tested, and the outcome was “inactive”. In the case of CCCCCCCCC=O, the outcome is reported as “inactive”. CCCCNC(=O)NS(=O)(=O)c1ccc(N)cc1 was tested, and the outcome was “inactive”. With CC(C)(C#N)c1cc(Cn2cncn2)cc(C(C)(C)C#N)c1 the outcome was “inactive”. In the case of CC1(C)C(=O)N(Br)C(=O)N1Cl, the outcome is reported as “inactive”. With CC(C)C[C@H]1C(=O)N2CCC[C@H]2[C@]2(O)O[C@](NC(=O)[C@@H]3C=C4c5cccc6[nH]c(Br)c(c56)C[C@H]4N(C)C3)(C(C)C)C(=O)N12 the outcome was “inactive”. For O=C(O)CN(CCN(CC(=O)O)CC(=O)O)CCN(CC(=O)O)CC(=O)O, the outcome was “inactive”. For CCN(CC)c1ccc(C(=C2C=CC(=[N+](CC)CC)C=C2)c2ccc(S(=O)(=O)O)cc2S(=O)(=O)[O-])cc1, the outcome was “inactive”. For CCCC/C=C\CCCCCCCCCC=O, the outcome was “inactive”. With N#Cc1ccccc1 the outcome was “inactive”. For COc1ccc(Cl)cc1C, the outcome was “inactive”. For O=CCCc1ccccc1, the outcome was “inactive”. For C=CC(=O)OCCn1c(=O)n(CCOC(=O)C=C)c(=O)n(CCOC(=O)C=C)c1=O, the outcome was “inactive”. In the case of CC[C@]12CCCN3CCc4c(n(c5ccccc45)[C@@](O)(C(=O)OC)C1)[C@@H]32, the outcome is reported as “inactive”. In the case of Nc1cc([N+](=O)[O-])ccc1Cl, the outcome is reported as “inactive”. In the case of CC(C#N)(CCC(=O)O)N=NC(C)(C#N)CCC(=O)O (configuration not stated), the outcome is reported as “inactive”.
